Experimental data: the supplement of paper PMC9262897, “Low-cost anti-mycobacterial drug discovery using engineered E. coli” (Nature Communications, 2022)
Structures can show the parent of a compound that is named as a salt. ± gives the standard deviation of the averaged measurements.

Tested on: E. coli TESEC Mtb Alr
Test: growth (OD600 after 10 h); higher = more growth (less inhibition)
Details: compound 0.1 mM
Procedure: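 TESEC Mtb Alr E. coli, or the Alr+ wild-type control, in 384-well plates with Prestwick library compounds at 0.1 mM and 1% DMSO, across arabinose induction levels of 1E3 to 1E7 nM. Growth is read as OD600 after 10 h at 37 °C in triplicate biological replicates.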

[1] = arabinose 1000 nM, raw OD600 reference: median of DMSO wells 0.294, cell-free background 0.041
[2] = arabinose 10000 nM, raw OD600 reference: median of DMSO wells 0.264, cell-free background 0.041
[3] = arabinose 100000 nM, raw OD600 reference: median of DMSO wells 0.201, cell-free background 0.041
[4] = arabinose 1000000 nM, raw OD600 reference: median of DMSO wells 0.193, cell-free background 0.041
[5] = arabinose 10000000 nM, raw OD600 reference: median of DMSO wells 0.146, cell-free background 0.041

Structure (SMILES) | growth [1] | growth [2] | growth [3] | growth [4] | growth [5]
Cn1c(=O)c2c(ncn2C)n(C)c1=O [Caffeine] | 0.28 ± 0.0091 | 0.277 ± 0.0046 | 0.2 ± 0.016 | 0.215 ± 0.0057 | 0.14 ± 0.0044
CCN(CC)C(C)CN1c2ccccc2Sc2ccccc21 (stereo not given) [Ethopropazine hydrochloride] | 0.214 ± 0.0057 | 0.271 ± 0.016 | 0.172 ± 0.003 | 0.135 ± 0.0087 | 0.174 ± 0.0019
CCOc1cc(CC(=O)N[C@@H](CC(C)C)c2ccccc2N2CCCCC2)ccc1C(=O)O [Repaglinide] | 0.199 ± 0.0075 | 0.26 ± 0.024 | 0.175 ± 0.0084 | 0.174 ± 0.0073 | 0.155 ± 0.01
CC1=C(/C=C/C(C)=C/C=C/C(C)=C\C(=O)O)C(C)(C)CCC1 [Isotretinoin] | 0.274 ± 0.016 | 0.24 ± 0.0073 | 0.218 ± 0.012 | 0.11 ± 0.0034 | 0.15 ± 0.004
Cn1nnc2c(C(N)=O)ncn2c1=O [Temozolomide] | 0.289 ± 0.0045 | 0.248 ± 0.0082 | 0.208 ± 0.018 | 0.163 ± 0.0073 | 0.134 ± 0.0048
CCC[C@H](N[C@@H](C)C(=O)N1[C@H](C(=O)O)C[C@@H]2CCCC[C@@H]21)C(=O)OCC [Perindopril] | 0.309 ± 0.0092 | 0.286 ± 0.0037 | 0.208 ± 0.016 | 0.198 ± 0.024 | 0.149 ± 0.0041
COc1cc2nc(N3CCN(C(=O)C4CCCO4)CC3)nc(N)c2cc1OC (stereo not given) [Terazosin hydrochloride] | 0.292 ± 0.0061 | 0.2762 ± 0.00084 | 0.139 ± 0.0052 | 0.138 ± 0.0066 | 0.144 ± 0.0038
COc1ccccc1N1CCN(CCCCNC(=O)c2ccc3ccccc3c2)CC1 | 0.179 ± 0.013 | 0.2704 ± 0.0024 | 0.195 ± 0.019 | 0.124 ± 0.0029 | 0.182 ± 0.0013
